Measurements: article doi:10.1101/2024.03.05.583629

Biological target: pT7_6His-AlfaTag-HOXD13 (human, UniProt P35453 263-343)
Experiment: PADIT-seq
Settings: dsDNA, one strand shown

Sequence of pT7_6His-AlfaTag-HOXD13 (P35453 263-343): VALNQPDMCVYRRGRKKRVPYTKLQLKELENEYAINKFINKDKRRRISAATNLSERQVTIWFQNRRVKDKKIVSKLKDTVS

First: CTCGAGGATATCAAGATCTGGCCTCGGCATTTTATCCGGAACCTCTAGCTAGCCGACTCACTATAGGGATAATCGCCCTGAGCAAAGACC
Second: CTCGAGGATATCAAGATCTGGCCTCGGCTCTCCACGCGGAACCTCTAGCTAGCCGACTCACTATAGGGATAATCGCCCTGAGCAAAGACC
The binding signal of the first is higher: 1.17 ± 0.0736 log2FC for the first, -0.925 ± 0.119 log2FC for the second.

First: CTCGAGGATATCAAGATCTGGCCTCGGCCGGATAAAAGGAACCTCTAGCTAGCCGACTCACTATAGGGATAATCGCCCTGAGCAAAGACC
Second: CTCGAGGATATCAAGATCTGGCCTCGGCACTCTAAAAGGAACCTCTAGCTAGCCGACTCACTATAGGGATAATCGCCCTGAGCAAAGACC
The binding signal of the first is higher: 0.58 ± 0.0859 log2FC for the first, 0.139 ± 0.11 log2FC for the second.

First: CTCGAGGATATCAAGATCTGGCCTCGGCTTTTTAGGGGGAACCTCTAGCTAGCCGACTCACTATAGGGATAATCGCCCTGAGCAAAGACC
Second: CTCGAGGATATCAAGATCTGGCCTCGGCTTTTTAGACGGAACCTCTAGCTAGCCGACTCACTATAGGGATAATCGCCCTGAGCAAAGACC
The binding signal of the first is higher: 1.5 ± 0.0951 log2FC for the first, -0.513 ± 0.133 log2FC for the second.

Going from “CTCGAGGATATCAAGATCTGGCCTCGGCACACTAAAAGGAACCTCTAGCTAGCCGACTCACTATAGGGATAATCGCCCTGAGCAAAGACC” to “CTCGAGGATATCAAGATCTGGCCTCGGCCAGCTAAAAGGAACCTCTAGCTAGCCGACTCACTATAGGGATAATCGCCCTGAGCAAAGACC”, the binding signal falls from 0.427 ± 0.0841 log2FC to -0.419 ± 0.146 log2FC.

Compared with “CTCGAGGATATCAAGATCTGGCCTCGGCCGCTAACGCGGAACCTCTAGCTAGCCGACTCACTATAGGGATAATCGCCCTGAGCAAAGACC”, “CTCGAGGATATCAAGATCTGGCCTCGGCTTTTTAGCGGGAACCTCTAGCTAGCCGACTCACTATAGGGATAATCGCCCTGAGCAAAGACC” is higher in binding signal: -0.899 ± 0.132 log2FC for the first, -0.0861 ± 0.121 log2FC for the second.

First: CTCGAGGATATCAAGATCTGGCCTCGGCCACGTAAAAGGAACCTCTAGCTAGCCGACTCACTATAGGGATAATCGCCCTGAGCAAAGACC
Second: CTCGAGGATATCAAGATCTGGCCTCGGCAAACCACGCGGAACCTCTAGCTAGCCGACTCACTATAGGGATAATCGCCCTGAGCAAAGACC
The binding signal of the first is higher: 1.76 ± 0.0916 log2FC for the first, -0.989 ± 0.132 log2FC for the second.

“CTCGAGGATATCAAGATCTGGCCTCGGCGCTTTAAAAGGAACCTCTAGCTAGCCGACTCACTATAGGGATAATCGCCCTGAGCAAAGACC” was tested, and the binding signal was 1.94 ± 0.0663 log2FC.
